Here are results for 21 compounds from PubChem BioAssay (NCI).

About 79,000 compounds went through this panel and 15% of them were active in at least one assay; those are over-represented in the sample as a whole. A number with no mark means an inactive call. The source made the active and inactive calls. Cut-off read from the data, not from the text of the source: active = growth inhibition above about 70%; inactive = the rest.

Assay [1] is described as follows: NCI Yeast Anticancer Drug Screen. Data for the rad50 strain (AID 155).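 Note: 0% = growth of vehicle-only cultures of the same strain.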 The following applies: S. cerevisiae rad50 strain growth inhibition; at 50.0 µM; hits give high values. A digest of the protocol:
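Genetically altered yeast (DNA repair pathway); compound treatment; growth inhibition vs vehicle ctrl.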

A short description of assay [2]: NCI Yeast Anticancer Drug Screen. Data for the mec2-1 strain (AID 157). Conditions: S. cerevisiae mec2-1 strain, at 50.0 µM, hits give high values. The essentials: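 Strain: mec2-1 (DNA repair/cell cycle alteration). Compound exposure, then growth measured; inhibition expressed relative to vehicle.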
Assay [3] in a line: NCI Yeast Anticancer Drug Screen. Data for the sgs1 mgt1 strain (AID 161).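 Note: 0% = growth of cultures given vehicle only.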 The following applies: S. cerevisiae sgs1 mgt1 strain, at 50.0 µM, hits give high values. A digest of the protocol:
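Inhibition of yeast growth, normalised to vehicle-treated controls, is reported for a strain bearing genetic alterations in DNA damage repair.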

Assay [4] is described as follows: NCI Yeast Anticancer Drug Screen. Data for the cln2 rad14 strain (AID 165).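 Note: 0% = growth equal to vehicle treated cultures.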 Conditions: S. cerevisiae cln2 rad14 strain, at 50.0 µM, hits give high values. A digest of the protocol: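 Compounds are applied to the cln2 rad14 yeast strain, and growth is then compared with that of vehicle-treated cultures to give inhibition.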
Assay [5] is described as follows: NCI Yeast Anticancer Drug Screen. Data for the bub3 strain (AID 167). The following applies: S. cerevisiae bub3 mutant strain, at 50.0 µM, hits give high values. The essentials:
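Yeast carrying a defined mutation is treated with each compound, and growth is compared with that of vehicle-exposed cells to give inhibition.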

Assay [6] in a line: NCI Yeast Anticancer Drug Screen. Data for the mlh1 rad18 strain (AID 175). The following applies: S. cerevisiae mlh1 rad18 strain growth inhibition; at 50.0 µM; hits give high values. The essentials: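 Read-out is yeast growth inhibition, calculated against vehicle-only controls. The compound was applied to a strain engineered with DNA damage repair alterations.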

For the compound `NC1=NS(=O)(=O)Nc2nc(-c3ccc([N+](=O)[O-])cc3)[nH]c21`, the growth inhibition was -43% in assay [1]; -45.8% in assay [2]; -53% in assay [3]; -22.4% in assay [4]; -38.2% in assay [5]; -45% in assay [6].

As to `O=S(=O)(O)CO`, the growth inhibition was 16.9% in assay [1]; 4.6% in assay [2]; 26% in assay [3]; 7.35% in assay [4]; -7.7% in assay [5]; 20.4% in assay [6].

As for `N#Cc1nc(COCc2ccccc2)oc1N`, the growth inhibition in assay [1] is -19.9%; in assay [2], -12.5%; in assay [3] it was -5.45%; in assay [4], 1.75%; in assay [5] it was -19.5%; in assay [6], -10.9%.

Consider `COC(=O)C1C(O)C(C(=O)OC)C(C)N(C)C1C` (stereo unspecified), for which the growth inhibition was 7.35% in assay [1]; -14.4% in assay [2]; -41.5% in assay [3]; -26.1% in assay [4]; -18.2% in assay [5]; -4.45% in assay [6].

For `NS(=O)(=O)c1ccc2cc(S(N)(=O)=O)ccc2c1`, the growth inhibition in assay [1] was 19.1%; in assay [2] it was 13.5%; in assay [3] it was 22.4%; in assay [4], 15.5%; in assay [5] it was 23.1%; in assay [6] it was 25.8%.

On to `Clc1ccc(C2ON=C(c3ccccc3)N2C23CC4CC(CC(C4)C2)C3)c(Cl)c1` (stereo unspecified), for which the growth inhibition in assay [1] was -18.9%; in assay [2], -26.4%; in assay [3] it was -12.4%; in assay [4], -48.6%; in assay [5], -21.4%; in assay [6], -21.5%.

With `C=CCCCCCC(O)C(O)C/C=C\C/C=C\CC` (stereo unspecified), the growth inhibition in assay [1] was 18.4%; in assay [2], 4.6%; in assay [3], 22.8%; in assay [4], -1.35%; in assay [5], 15.5%; in assay [6], 27.2%.

With `CC(C)c1cccc(C(C)C)c1NC(=O)OC1CCCCC1`, the growth inhibition is -11.7% in assay [1]; -22.8% in assay [2]; 8.2% in assay [3]; 20.2% in assay [4]; -1.6% in assay [5]; -2.85% in assay [6].

As for `CC(C)CCCC(C)C1CCC2C3CCC4=CC(=O)C=CC4(C)C3CCC12C` (stereo unspecified), the growth inhibition in assay [1] is 45.1%; in assay [2] it was 35.2%; in assay [3], 47.6%; in assay [4] it was 19.1%; in assay [5], 0.85%; in assay [6], 41%.

As to `O=C(O)CCC(NC(=O)c1ccc(Nc2nc3ccccc3nc2C(=O)O)cc1)C(=O)O` (stereo unspecified), the growth inhibition in assay [1] is -2%; in assay [2], -11.2%; in assay [3] it was -6.15%; in assay [4], 3%; in assay [5], 0%; in assay [6] it was 0.65%.

Regarding `CC(C)(Cc1ccc(Cl)cc1)NC(N)=O`, the growth inhibition is -35.5% in assay [1]; -73.7% in assay [2]; -21.4% in assay [3]; 3.1% in assay [4]; -44.1% in assay [5]; -31.8% in assay [6].

Regarding `O=C(NO)C(=O)NO`, the growth inhibition in assay [1] was -0.65%; in assay [2], -2.95%; in assay [3] it was -1.9%; in assay [4], -19.4%; in assay [5] it was -20%; in assay [6], -16.8%.

For the compound `O=C(O)c1cccc2c1cc(Br)c1ccccc12`, the growth inhibition in assay [1] is 22.6%; in assay [2], 23.2%; in assay [3], 32%; in assay [4], -42.5%; in assay [5], 15.8%; in assay [6] it was 24.7%.

`COC/C=C\COC`: the growth inhibition in assay [1] was 3.45%; in assay [2], 5%; in assay [3], 17.6%; in assay [4] it was -2.15%; in assay [5], -6.3%; in assay [6] it was 22.1%.

In the case of `COc1cc(C2C(Cl)C(=O)N2NC(=O)c2ccc(N)cc2)ccc1O` (stereo unspecified), the growth inhibition was 5.15% in assay [1]; -0.75% in assay [2]; -25.1% in assay [3]; -3.8% in assay [4]; -16.4% in assay [5]; -8.75% in assay [6].

For the compound `O=c1[nH]c2c([N+](=O)[O-])cc(Cl)cc2nc1/C=C(\O)c1cccnc1`, the growth inhibition is 18.4% in assay [1]; 0.7% in assay [2]; 33.8% in assay [3]; 36.2% in assay [4]; 4.25% in assay [5]; 45.1% in assay [6].

Regarding `O=C(Nc1ccc(Cl)c(Cl)c1)Oc1ccccc1Cl`, the growth inhibition in assay [1] is -15.2%; in assay [2], -29.6%; in assay [3] it was -4.9%; in assay [4], -36%; in assay [5], -16.4%; in assay [6] it was -29.9%.

Take `O=C1C=CC(=NN=c2c3ccccc3oc3ccccc23)C=C1`: the growth inhibition was -11.3% in assay [1]; -3.35% in assay [2]; 4% in assay [3]; -20.9% in assay [4]; 12.7% in assay [5]; 0.1% in assay [6].

On to `CC(=O)Nc1cc(F)c2c(c1F)Cc1cc(F)ccc1-2`, for which the growth inhibition in assay [1] is 15.1%; in assay [2], 21.9%; in assay [3], 11.7%; in assay [4], -63.4%; in assay [5], 5.15%; in assay [6] it was 7.95%.

For the compound `O=C(O)C(Nc1ccc(Cc2ccc(NC(C(=O)O)c3ccccc3)cc2)cc1)c1ccccc1` (stereo unspecified), the growth inhibition in assay [1] is 94% (active); in assay [2], 86% (active); in assay [3], 92% (active); in assay [4] it was -4.5%; in assay [5], 37.7%; in assay [6], 90% (active).

Turning to `CC(C)(C)OC(=O)[N+](=N)C(=O)C1CCC(=O)N1C(=O)OCc1ccccc1` (stereo unspecified), the growth inhibition is -27.7% in assay [1]; -33.6% in assay [2]; -23.4% in assay [3]; -11.4% in assay [4]; -1.9% in assay [5]; -20% in assay [6].
